Test results reported in PubChem BioAssay (Tox21).
Several values for one entry are separate records, joined by “and”; a condition that tells them apart may be missing. Equal values may be shown once. Inconclusive results are not listed. Where a call stands in place of a potency, no number is given. More than one record can exist for a structure, and the calls need not agree. Activity calls are given as the source filed them. Unless noted, the call rests on the fitted dose curve; in most records, active means well fitted curve in the direction sought with a large enough effect in the repeat runs; inconclusive means weak or mixed curves; inactive means no such curve, though single readings can be large; an effect the other way counts as inactive or inconclusive.

What was measured:
[1] = qHTS assay to identify small molecule agonists of the retinoic acid receptor (RAR) signaling pathway (AID 1159553); further: potency means the concentration at half of the fitted maximal effect
How it was run: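 C3RL4 RARE-luciferase cells were seeded at 1,000/well and grown overnight at 37 C, then exposed to compounds for 6 hr at 37 C, 5% CO2. Luciferase reagent was added and luminescence was read after 30 min at room temperature.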

[2] = qHTS assay to identify small molecule antagonists of the estrogen related receptor (ERR) signaling pathway from Tox21 library - cell viability counter screen (AID 1224834); further: nearly all actives have a fitted effect of over 30% in size; further: potency means the concentration at half of the fitted maximal effect
How it was run: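 ERR reporter cells, 2,000 per well, rested 6 h, then exposed to compound in DMSO for 17.5 hours at 37 C. Viability read as fluorescence after 30 min with CellTiter-Fluor.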

[3] = qHTS assay to identify small molecule agonists of the constitutive androstane receptor (CAR) signaling pathway - cell viability counter screen (AID 1224836); further: nearly all actives have a fitted effect of over 45% in size; further: potency means the concentration at half of the fitted maximal effect
How it was run: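 Multiplexed viability check: HepG2-CYP2B6-hCAR cells, 15-point compound dosing, 0.75 uM PK11195 final, 23 h at 37 C, CellTiter-Fluor fluorescence.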

[4] = molecular target: Luciferin 4-monooxygenase (Photinus pyralis) (UniProt P08659); experiment: qHTS assay to identify small molecule inhibitors of firefly luciferase (AID 1224835); further: nearly all actives have a fitted effect of over 25% in size; further: potency means the concentration at half of the fitted maximal effect
Luciferin 4-monooxygenase (Photinus pyralis), sequence (P08659 whole entry, looked up): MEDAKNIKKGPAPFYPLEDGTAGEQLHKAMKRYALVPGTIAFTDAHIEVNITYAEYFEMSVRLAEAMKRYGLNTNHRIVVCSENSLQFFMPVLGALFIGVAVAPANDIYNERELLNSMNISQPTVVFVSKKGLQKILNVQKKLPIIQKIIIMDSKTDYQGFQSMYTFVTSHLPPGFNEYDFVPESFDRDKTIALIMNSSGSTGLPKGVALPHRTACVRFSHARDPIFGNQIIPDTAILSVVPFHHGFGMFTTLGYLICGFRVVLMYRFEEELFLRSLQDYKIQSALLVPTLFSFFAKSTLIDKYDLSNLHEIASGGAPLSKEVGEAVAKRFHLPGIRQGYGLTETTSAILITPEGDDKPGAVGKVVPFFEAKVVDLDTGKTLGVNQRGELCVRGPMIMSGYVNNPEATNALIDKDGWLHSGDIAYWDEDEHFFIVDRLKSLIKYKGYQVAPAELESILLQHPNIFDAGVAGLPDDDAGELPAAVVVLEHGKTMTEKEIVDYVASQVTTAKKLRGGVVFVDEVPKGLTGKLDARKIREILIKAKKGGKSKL
How it was run: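 Biochemical qHTS: compounds run as interplate titrations against purified firefly enzyme, with D-luciferin and ATP each at its KM concentration. Light output recorded by CCD imaging.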

[5] = qHTS assay to identify small molecule antagonists of the estrogen related receptor (ERR) signaling pathway - cell viability counter screen (AID 1224818); further: series mostly up to about 46 µM
Description: National Center for Advancing Translational Sciences [NCATS]
NIH Chemical Genomics Center [NCGC]
U.S. Environmental Protection Agency [EPA]
National Institutes of Environmental Health Sciences [NIEHS]
National Toxicology Program [NTP]
U.S. Food and Drug Administration [FDA]
Estrogen related receptors (ERRs), the first orphan nuclear receptors discovered, play an important role in the control of cellular energy metabolism. ERRs are required for high-energy production in response to the environmental challenges. ERR-alpha was also identified as an adverse marker for breast cancer progression; ERR-alpha-positive tumors have a poor prognosis. To screen and to identify environmental compounds that perturb the ERR signaling pathways could provide valuable information for potential therapeutic or preventive measures in the treatment of metabolic disease. To differentiate true ERR antagonists or agonist from cytotoxic substances, the assay is multiplexed with cell viability assay.
Tox21 Assay Protocol Summary:
The ERR cells were dispensed at 2,000 cells/5 ul/well in 1536-well white plates using a Multidrop dispenser. After the assay plates were incubated at a 37 C/5% CO2 incubator for 6 hours, 23 nL of compounds dissolved in DMSO, positive and negative controls or DMSO only was transferred to the assay plate by a pin tool. The plates were incubated at 37 C for 17.5 hours. 1 ul/well of CellTiter-Fluor reagent was added into the assay plates using a Flying Reagent Dispenser. After 30 min incubation at 37 C/5% CO2, the fluorescence intensity in the plates was measured using a ViewLux plate reader.

[6] = qHTS assay to identify small molecule antagonists of the estrogen related receptor (ERR) signaling pathway (AID 1224819;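 further: luminescence from an ERR-driven luciferase reporter measured with One-Glo reagent; series mostly up to about 46 µM; nearly all actives have a fitted effect of over 50% in size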)
How it was run: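 ERR reporter cell line (NTP) plated at 2,000 cells/well, settled 6 h at 37C/5% CO2, then exposed to LOPAC compounds for 18 h at 37C. One-Glo luciferase luminescence read after 30 min at room temperature.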

[7] = qHTS assay to identify small molecule agonists of the estrogen related receptor (ERR) signaling pathway (AID 1224820)
How it was run: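 ERR reporter cells (NTP line) plated 2,000/well, incubated 6 h at 37 C/5% CO2, then pinned with compounds in DMSO and held 18 h at 37 C. One-Glo added; luminescence read after 30 min at room temperature.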

[8] = tested on: estrogen-related receptor alpha (ERRalpha) with PGC-1alpha coactivator, human; experiment: qHTS assay to identify small molecule antagonists of the estrogen related receptor signaling pathway with the pleiotropic PPARgamma coactivator (PGC) (AID 1224821; calls by dose curve;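 further: series mostly up to about 46 µM; lower luminescence signal means antagonism of PGC/ERR signalling; nearly all actives have a fitted effect of over 50% in size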)
How it was run: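 Cells engineered for PGC/ERR signalling (line from NTP) were plated 6 h at 37 C/5% CO2, then exposed to DMSO-dissolved compound for 18 h at 37 C. Luciferase activity was read by One-Glo luminescence after 30 min at room temperature.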

[9] = qHTS assay to identify small molecule antagonists of the estrogen related receptor signaling pathway with the pleiotropic PPARgamma coactivator (PGC) cell viability counter screen (AID 1224822; further: potency means the concentration at half of the fitted maximal effect)
How it was run: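 PGC/ERR cells rested 6 h, then compound-treated 17.5 h at 37 C. CellTiter-Fluor added for 30 min at 37 C, viability measured by fluorescence intensity.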

[10] = qHTS assay to identify small molecule agonists of the estrogen related receptor signaling pathway with the pleiotropic PPARgamma coactivator (PGC) (AID 1224823)
How it was run: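 PGC/ERR reporter cells were seeded, rested 6 h at 37 C/5% CO2, then exposed to compounds in DMSO by pin transfer for 18 h at 37 C. Luciferase activity was read as luminescence after One-Glo reagent and 30 min at room temperature.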

O=[N+]([O-])O
Potency [1]: inactive | Potency [2]: inactive | Potency [3]: inactive

CCn1cc[n+](C)c1C
Potency [1]: inactive | Potency [2]: inactive | Potency [4]: inactive | Potency [3]: inactive

CCCCCCCCn1cc[n+](C)c1
Potency [1]: inactive | Potency [4]: inactive

COCC(=O)N(c1c(C)cccc1C)C(C)C(=O)OC (centres undefined)
Potency [1]: inactive | Potency [2]: inactive | Potency [4]: inactive | Potency [3]: inactive

Cc1cc(Cl)ccc1N
Potency [1]: inactive | Potency [2]: inactive | Potency [4]: inactive | Potency [3]: inactive

CCC(=O)C(CC(C)N(C)C)(c1ccccc1)c1ccccc1 (centres undefined)
Potency [1]: inactive | Potency [2]: inactive | Potency [3]: inactive

CCCC[n+]1ccc(C)cc1
Potency [1]: inactive | Potency [2]: inactive and 68.2 µM (active) | Potency [4]: 20.3 µM (active) and inactive | Potency [3]: inactive

Cc1cc(-c2ccc(N)c(C)c2)ccc1N
Potency [1]: 15.1 µM (active) | Potency [2]: inactive | Potency [4]: 36 µM (active) and 56.2 µM (active) and 63.3 µM (active) | Potency [3]: inactive

O=C(O)COc1ccc(Cl)cc1Cl
Potency [2]: inactive | Potency [4]: inactive | Potency [3]: inactive

Nc1ccc(-c2ccc(N)cc2)cc1
Potency [1]: inactive | Potency [2]: inactive | Potency [4]: 78.7 µM (active) and 28.1 µM (active) | Potency [3]: inactive

CCNc1nc(Cl)nc(NCC)n1
Potency [1]: inactive | Potency [2]: inactive | Potency [4]: inactive | Potency [3]: inactive

O=C(O)C(Cl)Cl
Potency [2]: inactive | Potency [4]: inactive | Potency [3]: inactive

CC[n+]1ccccc1
Potency [1]: inactive | Potency [2]: inactive and 30.4 µM (active) | Potency [4]: inactive | Potency [3]: inactive

O=C(O)C(Cl)(Cl)Cl
Potency [1]: inactive | Potency [2]: inactive | Potency [4]: inactive | Potency [3]: inactive

C[C@]12CCC(=O)C=C1CC[C@@H]1[C@@H]2CC[C@]2(C)C(=O)CC[C@@H]12
Potency [1]: inactive | Potency [2]: inactive | Potency [4]: inactive | Potency [3]: inactive

C1CCC(NC2CCCCC2)CC1
Potency [1]: inactive | Potency [2]: inactive | Potency [4]: inactive | Potency [3]: inactive

O=P1(N(CCCl)CCCl)NCCCO1 (centres undefined)
outcome [5]: inactive | outcome [6]: inactive | outcome [7]: inactive | outcome [8]: inactive | Potency [9]: inactive | outcome [10]: inactive | Potency [2]: inactive | Potency [4]: inactive | Potency [3]: inactive

COc1ccccc1N
Potency [1]: inactive | Potency [2]: inactive | Potency [4]: inactive | Potency [3]: inactive

O=C(O)CCl
Potency [1]: inactive | Potency [2]: inactive | Potency [4]: inactive | Potency [3]: inactive

Nc1ccc(Cl)cc1
outcome [5]: inactive | Potency [9]: inactive | Potency [4]: inactive | Potency [3]: inactive

O=[N+]([O-])c1ccccc1O
Potency [1]: inactive | Potency [2]: inactive | Potency [4]: inactive | Potency [3]: inactive

CCCC[n+]1ccccc1
Potency [1]: inactive | Potency [2]: inactive | Potency [4]: inactive | Potency [3]: inactive

CCCCCCCCCCCC(=O)O
Potency [1]: inactive | Potency [2]: inactive | Potency [4]: 40 µM (active) and 57.6 µM (active) and 71 µM (active) | Potency [3]: inactive

CCCCCCCCCCCCCCCCn1cc[n+](C)c1
Potency [1]: inactive | Potency [4]: 81.4 µM (active) and inactive

Oc1cccc2cccnc12
Potency [9]: 0.727 µM (active) | Potency [2]: 2.74 µM (active) and 2.43 µM (active) and inactive

COP(=O)(OC)C(O)C(Cl)(Cl)Cl (centres undefined)
Potency [1]: inactive | Potency [2]: inactive | Potency [4]: inactive | Potency [3]: inactive

CCOP(=S)(OCC)Oc1ccc2c(C)c(Cl)c(=O)oc2c1
Potency [1]: inactive and 11.9 µM (active) | Potency [2]: inactive | Potency [4]: inactive and 15.5 µM (active) | Potency [3]: inactive

C=CCOC(Cn1ccnc1)c1ccc(Cl)cc1Cl (centres undefined)
Potency [2]: 30.7 µM (active) and 48.6 µM (active) and 29.8 µM (active) | Potency [4]: inactive

OCCOc1ccccc1
Potency [1]: inactive | Potency [2]: inactive | Potency [4]: inactive | Potency [3]: inactive

CC[N+](CC)(CC)CC
Potency [1]: inactive | outcome [5]: inactive | Potency [9]: inactive | Potency [2]: inactive | Potency [3]: inactive

O=C(O)c1ccccc1O
Potency [1]: inactive | Potency [2]: inactive | Potency [3]: inactive

CCCCCCCCCCn1cc[n+](C)c1
Potency [2]: inactive and 8.62 µM (active) | Potency [4]: inactive

CCCCCCCCCCCCn1cc[n+](C)c1
Potency [4]: inactive

CCCC[n+]1cccc(C)c1
Potency [2]: inactive | Potency [4]: inactive | Potency [3]: inactive

CCCC[N+]1(C)CCCCC1
Potency [2]: inactive | Potency [4]: inactive | Potency [3]: inactive

CCC[N+]1(C)CCCCC1
Potency [2]: inactive | Potency [4]: inactive | Potency [3]: inactive

CCCCn1cc[n+](C)c1
Potency [2]: inactive | Potency [3]: inactive

CCCCCCCCCCCCCC[P+](CCCCCC)(CCCCCC)CCCCCC
Potency [2]: 17.3 µM (active) and 24.5 µM (active) | Potency [4]: inactive | Potency [3]: 7.73 µM (active) and 9.77 µM (active)

CCCC[n+]1ccccc1C
Potency [2]: inactive | Potency [4]: inactive | Potency [3]: inactive

O=C(O)CC(O)(CC(=O)O)C(=O)O
Potency [2]: inactive | Potency [4]: inactive | Potency [3]: inactive

CCC[N+]1(C)CCCC1
Potency [2]: inactive | Potency [4]: inactive | Potency [3]: inactive

CCCCCC[n+]1ccccc1
Potency [2]: inactive | Potency [4]: inactive | Potency [3]: inactive

CCCCn1cc[n+](C)c1C
Potency [2]: inactive | Potency [4]: inactive | Potency [3]: inactive

CC(=O)[O][Hg][c]1ccccc1
Potency [2]: 2.41 µM (active) and 3.86 µM (active) and 7.5 µM (active) | Potency [4]: 1.25 µM (active) and 3.99 µM (active) and 2.75 µM (active) | Potency [3]: 2.41 µM (active) and 4.33 µM (active) and 5.96 µM (active)

O=c1[nH]c(=O)n(Cl)c(=O)n1Cl
Potency [2]: inactive | Potency [4]: inactive | Potency [3]: inactive

CCCCCCn1cc[n+](C)c1
Potency [2]: inactive | Potency [4]: inactive | Potency [3]: inactive

COc1ccc(N)cc1
Potency [4]: inactive | Potency [3]: inactive

O=c1nc(O)n(Cl)c(=O)n1Cl
Potency [2]: inactive | Potency [4]: inactive | Potency [3]: inactive

CC(Cl)(Cl)C(=O)O
Potency [2]: inactive | Potency [4]: inactive | Potency [3]: inactive

Nc1ccccc1
Potency [2]: inactive | Potency [3]: inactive

CCCn1cc[n+](C)c1
Potency [2]: inactive | Potency [4]: inactive | Potency [3]: inactive

O=C(O)c1nc(Cl)ccc1Cl
Potency [2]: inactive | Potency [4]: inactive | Potency [3]: inactive

C[N+](C)(C)Cc1ccccc1
Potency [2]: inactive | Potency [4]: inactive | Potency [3]: inactive

O=S(=O)(O)O
Potency [2]: inactive | Potency [3]: inactive

COP(=O)(OC)OC=C(Cl)Cl
Potency [2]: inactive | Potency [4]: inactive | Potency [3]: inactive

CNC
Potency [2]: inactive | Potency [4]: inactive | Potency [3]: inactive

N#CS
Potency [2]: inactive | Potency [3]: inactive

Nc1ccc(-c2ccc(N)c(Cl)c2)cc1Cl
Potency [2]: 54.5 µM (active) | Potency [4]: 35.8 µM (active) and 33.2 µM (active) and 12.6 µM (active) | Potency [3]: inactive

CC(=O)O
Potency [2]: inactive | Potency [3]: inactive

CCCC[N+]1(C)CCCC1
Potency [2]: inactive | Potency [4]: inactive | Potency [3]: inactive

CCCCCCCCCCCCOS(=O)(=O)O
Potency [2]: inactive | Potency [3]: inactive

Cc1cc(Cl)ccc1OCC(=O)O
Potency [2]: inactive | Potency [4]: inactive | Potency [3]: inactive

Oc1ccccc1-c1ccccc1
Potency [2]: inactive | Potency [4]: inactive | Potency [3]: inactive

CC[N+]1(C)CCCC1
Potency [2]: inactive | Potency [4]: inactive | Potency [3]: inactive

CN(C)[C@@H]1C(=O)C(C(N)=O)=C(O)[C@@]2(O)C(=O)C3=C(O)c4c(O)cccc4[C@@](C)(O)[C@H]3[C@H](O)[C@@H]12
Potency [2]: inactive | Potency [4]: inactive | Potency [3]: inactive
